Source: PubChem BioAssay (NCATS)
Results filed as inconclusive are left out. The source made the active and inactive calls. Unless noted, the call rests on the fitted dose curve; in most records, active means well fitted curve in the direction sought with a large enough effect; inconclusive means small, poorly fitted or top-dose-only effect, or another doubt; inactive means no such curve, though single readings can be large; an effect the other way counts as inactive or inconclusive.

How the values were obtained:
[1] = Cell Viability - LYMP2-001 (AID 921);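 further: series mostly up to about 92 µM; 0% = DMSO only and full inhibition = tetraoctylammonium bromide control wells; nearly all actives have a fitted effect of over 70% in size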
Outline: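 Steps: seed 2500 lymphoblastoid cells/well; 5 hr, 37 C; add compound; 24 hr, 37 C; CellTiter-Glo reagent, 30 min room temperature; read luminescence. Concentration-response modeled by Hill equation for AC50.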

[2] = MultiTox-Fluor Cytotoxicity Assay - LYMP1-001 - Dead Cells (AID 946);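 further: 0% = DMSO and 100% = tetraoctylammonium bromide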
Outline: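 LYMP1-001 lymphoblastoid cells (2500/well) treated 16 h at 37 C. Dead-cell protease cleavage of bis-AAF-R110 read at Ex/Em 485/520. Normalized to DMSO and 15 uM tetraoctylammonium bromide; AC50 from Hill fits.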

[3] = Cell Viability - LYMP1-002 - Assay at 16 hr (AID 948);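 further: 0% = DMSO alone and full effect = 92 µM tetraoctylammonium bromide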
Outline: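 Seed 2500 LYMP1-002 cells per well in complete medium and hold 5 hr at 37 C. Add compound across a concentration series and incubate 16 hr at 37 C. Add CellTiter-Glo, wait 30 min at room temperature, read luminescence.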

[4] = MultiTox-Fluor Cytotoxicity Assay - LYMP1-002 - Live Cells (AID 955); further: on the % scale 0 is the no-effect control and ±100 the full control effect
Outline: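 After 16 h compound exposure at 37 C, live LYMP1-002 lymphoblastoid cells (2500/well) were quantified by cleavage of cell-permeant GF-AFC substrate, read at 405/510 nm after 60 min. Concentration-response fitted with Hill equation for AC50.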

[5] = MultiTox-Fluor Cytotoxicity Assay - LYMP1-002 - Dead Cells (AID 960);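 further: 0% = DMSO and 100% = tetraoctylammonium bromide; nearly all actives have a fitted effect of over 60% in size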
Outline: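 Dead-cell fluorescence (Ex/Em 485/520) after 16 h compound exposure at 37 C of LYMP1-002 lymphoblastoid cells in complete medium; AC50 by Hill equation, with data scaled between DMSO and 15 uM tetraoctylammonium bromide.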

[6] = MultiTox-Fluor Cytotoxicity Assay - LYMP1-003 - Dead Cells (AID 961);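 further: 0% = DMSO and 100% = tetraoctylammonium bromide; nearly all actives have a fitted effect of over 70% in size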
Outline: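 LYMP1-003 human lymphoblastoid cells (2500/well) exposed to compound 16 h at 37 C in complete medium; dead-cell protease read with bis-AAF-R110 fluorescence (Ex/Em 485/520) after 60 min at room temperature. Normalized to DMSO and 15 uM tetraoctylammonium bromide; AC50 from Hill fit.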

[7] = MultiTox-Fluor Cytotoxicity Assay - LYMP1-003 - Live Cells (AID 962);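 further: 0% = DMSO only and full loss = 92 µM tetraoctylammonium bromide; cytotoxic hits lower the live-cell protease signal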
Outline: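 Live-cell protease activity (GF-AFC substrate, 405/510 nm, 60 min at room temperature) after 16 h, 37 C compound exposure of human lymphoblastoid LYMP1-003 cells; concentration-response fitted to the Hill equation for AC50.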

[8] = Cell Viability - LYMP1-003 - Assay at 24 hr (AID 963);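 further: plate controls were DMSO only for no effect and tetraoctylammonium bromide positive control for full effect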
Outline: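 Concentration-response qHTS: ATP loss measured by CellTiter-Glo luminescence after 24 h compound exposure at 37 C. Cells were LYMP1-003 human lymphoblastoid, 2500 per well. AC50 derived via standard Hill equation modeling.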

[9] = Cell Viability - LYMP1-003 - Assay at 40 hr (AID 964); further: series mostly up to about 92 µM; on the % scale 0 is the no-effect control and ±100 the full control effect; nearly all actives have a fitted effect of over 60% in size
Outline: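 Viability is taken as cellular ATP, read by CellTiter-Glo luminescence after 40 h of compound exposure at 37 C. Cells: human lymphoblastoid line LYMP1-003 at 2500/well; AC50 values derived by Hill-equation fitting of concentration-response data.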

[10] = Cell Viability - LYMP2-003 (AID 965);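 further: cells exposed to compounds for 24 h before reading; 0% = DMSO only and full effect = 92 µM tetraoctylammonium bromide; nearly all actives have a fitted effect of over 50% in size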
Outline: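 Seed 2500 lymphoblastoid cells/well; incubate 5 hr, 37 C; add compounds; incubate 24 hr, 37 C; add CellTiter-Glo, 30 min RT; read luminescence. AC50 from Hill fit.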

[11] = Cell Viability - LYMP2-004 (AID 966);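 further: plate controls were DMSO only for no effect and tetraoctylammonium bromide control for full effect; nearly all actives have a fitted effect of over 65% in size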
Outline: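 AC50 values come from Hill modelling of concentration-dependent loss of intracellular ATP, measured by CellTiter-Glo luminescence. Human LYMP2-004 lymphoblastoid cells (2500/well) were exposed to compound for 24 h at 37 C.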

[12] = Confirmation and Secondary Assay for Modulators of Hemoglobin Beta Chain Splicing at IVS2 654 locus (AID 910);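 further: HeLa cells stably carrying EGFP split by mutant beta-globin IVS2-654 intron; per-well total GFP intensity by laser scanning cytometry after 2-day treatment; % of control where 0% means no effect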
Outline: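 Readout: per-well total peak green fluorescence (488 nm ex, 500–520 nm em) from objects 5–250 µm, reflecting correct splicing of an EGFP-654 reporter. Compounds were applied for 2 days at 37 °C to overnight-plated HeLa EGFP-654 cells; controls were DMSO and 500 nM IVS2-654 PNA.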

[13] = Confirmation and Secondary Assay for Modulators of Hemoglobin Beta Chain Splicing at IVS2 705 locus (AID 930);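 further: HeLa cells stably expressing the EGFP-705 splicing reporter; series mostly up to about 46 µM; % of control where 0% means no effect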
Outline: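 Restored EGFP fluorescence after 2-day compound exposure reports splicing correction in IVS2-705 EGFP reporter HeLa cells; positive control was 500 nM splice-blocking PNA oligo. Signal measured as well total peak GFP intensity (488 nm excitation).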

[14] = qHTS Assay for Identification of Small Molecule Agonists for Hypoxia Response Element Signaling Pathway (AID 914; active means well fitted activation curve with a large enough effect in the signal ratio, with a control signal flat, not every such curve was filed as active; the % refers to the signal ratio; further: % of control where 0% means no effect); settings: ME-180 (cervical carcinoma) HRE-bla reporter, beta-lactamase ratio, CoCl2, 17 h; active compounds read high
Outline: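 AC50 values come from titration-series %Activity, taken as the 460/530nm ratio of CCF4 fluorescence (excitation 405nm). CellSensor HRE-bla ME-180 cells were treated 17 hours at 37 C with compound plus an EC50 level of CoCl2.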

[15] = qHTS Assay for Identification of Small Molecule Agonists for Thrombopoietin (TPO) Signaling Pathway (AID 917); further: on the % scale 0 is the no-effect control and ±100 the full control effect
Outline: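 Cell-based luciferase reporter screen. Mouse Ba/F3 line stably expressing human TPO receptor; IL-3 removed overnight before plating. Co-treatment with compound and EC50 TPO (26 pM), 24 hrs at 37 C, then luminescence.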

[16] = biological target: Muscarinic acetylcholine receptor M1 (Rattus norvegicus) (UniProt P08482); test: qHTS Assay for Antagonists of Acetylcholine Muscarinic M1 Receptor: Kinetic Measurement of Intracellular Calcium Response (AID 943);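 further: Fluo-4 calcium signal as peak divided by basal fluorescence over 4 min; series mostly up to about 35 µM; nearly all actives have a fitted effect of over 75% in size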
Outline: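 Antagonism measured as reduction of carbachol-evoked (EC80, 100 nM final) calcium flux in rat M1-CHO cells after 10 min compound exposure. Fluo-4 signal read kinetically; ratio of maximal to basal fluorescence.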

[17] = biological target: Muscarinic acetylcholine receptor M1 (Rattus norvegicus) (UniProt P08482); test: qHTS Assay for Antagonists of Acetylcholine Muscarinic M1 Receptor: Measurement of IP-One Response (AID 944); further: nearly all actives have a fitted effect of over 75% in size
Outline: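 IP1 accumulation measured via TR-FRET between d2-IP1 and Eu-cryptate anti-IP1 antibody after carbachol (200 nM, EC80) stimulation for 30 min; rat M1-transfected CHO cells received compound 10 min before agonist.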

[18] = biological target: Pyruvate kinase (Leishmania mexicana) (UniProt Q27686); test: qHTS Validation Assay for Inhibitors of Leishmania Mexicana Pyruvate Kinase (AID 945);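 further: 0% = DMSO only neutral control wells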
Outline: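 Purified LmPYK (E451W mutant, 0.2 nM) was incubated 1 h at room temperature with 0.5 mM PEP and 0.1 mM ADP in 50 mM imidazole pH 7.2, 50 mM KCl, 7 mM MgCl2; ATP formed was read by PKLight luminescence, normalized to DMSO wells.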

[19] = biological target: Pyruvate kinase PKM (Homo sapiens) (UniProt P14618); test: qHTS Assay for Activators of Human Muscle Pyruvate Kinase (AID 954; active means well fitted curve in the direction sought with a large enough effect, not every such curve was filed as active;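 further: 0% = uninhibited enzyme and -100% = no enzyme or full thiadiazolimine inhibition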)
Outline: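 Compound pinned into substrate mix (0.5 mM PEP, 0.1 mM ADP), then 0.1 nM PKM2 added; 1 h, RT. Stop/detection luciferase reagent added, luminescence read. Normalized to no-inhibition and no-enzyme or reference-inhibitor controls.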

Measured: activation

Sequence of Muscarinic acetylcholine receptor M1 (Rattus norvegicus) (P08482 whole entry, looked up): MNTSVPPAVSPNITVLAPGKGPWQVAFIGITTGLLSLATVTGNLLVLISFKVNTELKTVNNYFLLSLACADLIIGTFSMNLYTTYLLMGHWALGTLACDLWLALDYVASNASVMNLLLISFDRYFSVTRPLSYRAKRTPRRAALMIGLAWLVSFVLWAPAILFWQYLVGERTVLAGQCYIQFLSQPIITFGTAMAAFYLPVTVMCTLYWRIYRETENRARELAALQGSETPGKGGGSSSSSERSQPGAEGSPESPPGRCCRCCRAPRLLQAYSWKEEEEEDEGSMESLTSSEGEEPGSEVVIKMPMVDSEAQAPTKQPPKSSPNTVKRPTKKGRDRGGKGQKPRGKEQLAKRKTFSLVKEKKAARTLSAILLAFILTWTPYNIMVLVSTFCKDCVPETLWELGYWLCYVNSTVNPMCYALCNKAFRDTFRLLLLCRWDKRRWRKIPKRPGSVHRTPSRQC
Sequence of Pyruvate kinase PKM (Homo sapiens) (P14618 whole entry, looked up): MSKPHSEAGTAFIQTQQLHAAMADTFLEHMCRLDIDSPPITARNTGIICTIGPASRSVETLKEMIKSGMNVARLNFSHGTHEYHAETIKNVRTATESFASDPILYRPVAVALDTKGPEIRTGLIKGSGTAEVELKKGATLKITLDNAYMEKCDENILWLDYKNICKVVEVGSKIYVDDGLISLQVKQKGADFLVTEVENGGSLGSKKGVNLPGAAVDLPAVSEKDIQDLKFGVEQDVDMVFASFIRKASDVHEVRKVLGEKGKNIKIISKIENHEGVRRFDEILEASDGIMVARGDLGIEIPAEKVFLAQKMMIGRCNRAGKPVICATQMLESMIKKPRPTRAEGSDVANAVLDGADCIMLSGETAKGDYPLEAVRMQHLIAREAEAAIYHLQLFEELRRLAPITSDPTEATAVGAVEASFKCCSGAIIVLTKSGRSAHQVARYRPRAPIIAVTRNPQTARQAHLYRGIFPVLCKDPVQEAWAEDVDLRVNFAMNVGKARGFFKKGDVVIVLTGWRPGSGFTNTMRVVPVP
Sequence of Pyruvate kinase (Leishmania mexicana) (Q27686 2-499 E452W): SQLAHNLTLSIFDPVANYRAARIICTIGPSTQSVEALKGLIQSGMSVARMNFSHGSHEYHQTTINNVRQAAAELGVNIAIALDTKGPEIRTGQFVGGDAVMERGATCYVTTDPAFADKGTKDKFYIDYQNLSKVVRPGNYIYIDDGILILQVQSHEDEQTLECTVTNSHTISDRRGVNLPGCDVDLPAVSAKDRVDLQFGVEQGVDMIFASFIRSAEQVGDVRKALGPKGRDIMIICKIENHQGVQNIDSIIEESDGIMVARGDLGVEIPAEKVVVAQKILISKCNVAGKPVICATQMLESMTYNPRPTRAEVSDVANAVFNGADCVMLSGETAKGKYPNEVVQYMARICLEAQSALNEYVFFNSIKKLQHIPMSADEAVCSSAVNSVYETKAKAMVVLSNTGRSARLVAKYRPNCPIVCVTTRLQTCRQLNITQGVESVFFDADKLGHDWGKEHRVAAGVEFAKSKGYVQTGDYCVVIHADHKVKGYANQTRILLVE

O=C(c1ccccc1)C(O)c1ccccc1 (configuration not stated)
not listed: [12] | [13] | [14] | [15] | [16] | [17] | [18] | [19]
inactive: all other assays above

CCCC(O)C(CC)CO (configuration not stated)
not listed: [12] | [13] | [14] | [15] | [16] | [17] | [18] | [19]
inactive: all other assays above

O=C1c2cccc(O)c2C(=O)c2c(O)cccc21
not listed: [1] | [10] | [14] | [15] | [16] | [17] | [18] | [19]
inactive: all other assays above

O=C1C(c2[nH]c3ccccc3c2O)=Nc2ccccc21
not listed: [12] | [13] | [14] | [15] | [16] | [17] | [18] | [19]
inactive: all other assays above

Nc1ccc(C(=O)Oc2ccccc2)c(O)c1
inactive: [12] | [13]

C[n+]1ccccc1/C=N/O
inactive: [12] | [13]

Cn1c([N+](=O)[O-])cnc1COC(N)=O
inactive: [12] | [13]

NCc1ccc(S(N)(=O)=O)cc1
inactive: [12] | [13]

CC(C)=CCC/C(C)=C/CO
inactive: [12] | [13]

Cc1onc(-c2ccccc2)c1-c1ccc(S(N)(=O)=O)cc1
inactive: [12] | [13]

CC(=O)Nc1ccc(C(=O)O)cc1
not listed: [12] | [13] | [14] | [15] | [16] | [17] | [18] | [19]
inactive: all other assays above

NC(N)=NCCN1CCCCCCC1
inactive: [12] | [13]

Cc1ccsc1/C=C/C1=NCCCN1C
inactive: [12] | [13]

CCCCCCCC(=O)OCC(COC(=O)CCCCCCC)OC(=O)CCCCCCC
not listed: [12] | [13] | [14] | [15] | [16] | [17] | [18] | [19]
inactive: all other assays above

O=C(O)COC(=O)Cc1ccccc1Nc1c(Cl)cccc1Cl
inactive: [14] -4.27%

FC(F)(F)C(Cl)Br (configuration not stated)
not listed: [12] | [13] | [14] | [15] | [16] | [17] | [18] | [19]
inactive: all other assays above

Cc1c(N(C)C)c(=O)n(-c2ccccc2)n1C
inactive: [1] | [2] | [3] | [4] | [6] | [7] | [8] | [9] | [10] | [11]

NC(N)=NS(=O)(=O)c1ccc(N)cc1
inactive: [12] | [13]

CCN(CC)CCOC(=O)C(c1ccccc1)c1ccccc1
inactive: [12] | [13]

C=CCNC(N)=S
not listed: [12] | [13] | [14] | [15] | [16] | [17] | [18] | [19]
inactive: all other assays above

O=C(CCBr)N1CCN(C(=O)CCBr)CC1
inactive: [12] | [13]

CCCCCC(N)=O
not listed: [12] | [13] | [14] | [15] | [16] | [17] | [18] | [19]
inactive: all other assays above

COc1ccc2cc(CCC(C)=O)ccc2c1
inactive: [12] | [13]

CC(=O)N[C@@H](CC(C)C)C(=O)O
inactive: [14] -5.35%

Cc1cc(O)cc(C)c1Cl
inactive: [12] | [13]

CN1CCCN=C1COC(=O)C(O)(c1ccccc1)C1CCCCC1 (configuration not stated)
inactive: [12] | [13]

Cc1cccc(Nc2ccccc2C(=O)O)c1C
inactive: [12] | [13]

Cc1[nH]c(C)c(Cl)c(=O)c1Cl
inactive: [12] | [13]

CC(=O)Oc1cccc(O)c1
inactive: [12] | [13]

NS(=O)(=O)c1cc(C2(O)NC(=O)c3ccccc32)ccc1Cl (configuration not stated)
inactive: [12] | [13]

NC(=O)CC[C@@H](N)C(=O)O
inactive: [15] | [16] | [17] | [18] | [19]
